Source: publication PMC5540273 (PLoS ONE, 2017)

Assays:
Conditions in all cases: concentration: 1 μM, replicates: in singlicate; n = 1
SRPK2 = test system: SRPK2
SRPK3 = test system: SRPK3
STK16 = test system: STK16
STK33 = test system: STK33
STK35 = test system: STK35
STK36 = test system: STK36
STK39 = test system: STK39
SYK = test system: SYK
SgK110 = test system: SgK110
TAK1 = test system: T1, TAK1
T1 construct: gene MAP3K7
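Note: KINOMEscan kinase panel screen.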

Row | Structure (SMILES) | %Inh (SRPK2) [%] | %Inh (SRPK3) [%] | %Inh (STK16) [%] | %Inh (STK33) [%] | %Inh (STK35) [%] | %Inh (STK36) [%] | %Inh (STK39) [%] | %Inh (SYK) [%] | %Inh (SgK110) [%] | %Inh (TAK1) [%]
1 | Cc1ccc(NC(=O)Nc2ccc(Cl)c(C(F)(F)F)c2)cc1-c1ccc(C(=O)Nc2ccncc2)cc1 [GSK1398470] | 0 | 23 | 0 | 6 | 8 | 37 | 0 | 13 | 0 | 0
2 | Fc1ccc(-c2nn3cccc(F)c3c2-c2ccncc2)cc1 [GW475620] | 0 | 16 | 0 | 5 | 0 | 28 | 1 | 14 | 0 | 0
3 | CCn1c(-c2c(N)noc2C)nc2cnccc21 [SB-737856] | 0 | 2 | 0 | 0 | 0 | 0 | 6 | 1 | 0 | 0
4 | O=C1NC(=O)C(c2ccc(Cl)cc2)=C1Nc1cccc(Cl)c1 [SB-317651] | 3 | 8 | 0 | 0 | 0 | 2 | 17 | 0 | 0 | 34
5 | COc1ccc(Nc2nccc(N3CCC(NC(=O)C(C)c4ccc(Cl)cc4)CC3)n2)cc1 (stereo not shown) [GSK1379812] | 0 | 8 | 10 | 0 | 0 | 18 | 38 | 32 | 27 | 0
6 | O=c1cc(N2CCOCC2)nc2n(Cc3cccc(Cl)c3Cl)c3ccccc3n12 [GSK2299009] | 0 | 15 | 31 | 18 | 14 | 0 | 0 | 50 | 0 | 0
7 | NS(=O)(=O)c1cccc(N/C=C2\C(=O)Nc3ccc(S(=O)(=O)Cc4c(Cl)cccc4Cl)cc32)c1 [GSK398099] | 0 | 0 | 19 | 0 | 0 | 0 | 0 | 0 | 0 | 0
8 | O=C1NC(=O)C(c2ccc(Cl)cc2)=C1Nc1ccc(O)cc1 [SB-340867] | 18 | 0 | 0 | 0 | 0 | 11 | 0 | 4 | 50 | 0
9 | Cc1ccc(-c2nc(Nc3ccncc3)c3ccccc3n2)s1 [GSK189015] | 0 | 18 | 12 | 12 | 18 | 0 | 15 | 5 | 0 | 0
10 | COc1ccc2cc(-c3nc(-c4ccccc4C(C)C)[nH]c3-c3ccncc3)ccc2c1 [SB-660566] | 0 | 0 | 9 | 0 | 38 | 41 | 31 | 10 | 0 | 0
11 | COc1ccc(-c2coc3ccc(-c4nnc(C)o4)cc23)cc1 | 0 | 0 | 21 | 0 | 0 | 13 | 0 | 17 | 52 | 0
12 | CNc1nc(-c2ccc3c(N)n[nH]c3c2)cc(N2C[C@@H](C(=O)Nc3ccccc3)CC[C@H]2C)n1 [GSK2298859] | 29 | 0 | 13 | 9 | 0 | 0 | 6 | 16 | 0 | 0
13 | COc1ccc(CSc2nnc(-c3ccc4c(c3)CCO4)o2)cc1 | 0 | 0 | 5 | 0 | 0 | 0 | 0 | 0 | 26 | 0
14 | CC(=O)c1c(C)c2cnc(Nc3ccc(N4CCNCC4)cn3)nc2n(C2CCCC2)c1=O | 0 | 0 | 0 | 0 | 8 | 0 | 0 | 0 | 0 | 28
15 | Nc1ncnc2occ(-c3ccc4c(c3)CCN4C(=O)Cc3cc(F)ccc3F)c12 [GSK2645446] | 0 | 0 | 0 | 0 | 0 | 0 | 0 | 0 | 0 | 17
16 | CNc1cc(-c2ccc3c(N)n[nH]c3c2)nc(N)n1 [GSK2224810] | 1 | 0 | 19 | 0 | 6 | 0 | 0 | 7 | 0 | 26
17 | COC(=O)C(NC(=O)NC1CCN(c2ccnc(Nc3ccc(F)cc3)n2)C1)c1ccccc1 (stereo not shown) [GSK1379712] | 0 | 0 | 0 | 0 | 0 | 29 | 0 | 21 | 19 | 12

Row | Structure (SMILES) | %Inh (SRPK2) [%] | %Inh (SRPK3) [%] | %Inh (STK16) [%] | %Inh (STK33) [%] | %Inh (STK35) [%] | %Inh (STK36) [%] | %Inh (STK39) [%] | %Inh (SYK) [%] | %Inh (SgK110) [%] | %Inh (TAK1) [%]
18 | COc1ccc(CSc2nnc(-c3ccc4ncsc4c3)o2)cc1C(F)(F)F | 0 | 0 | 15 | 0 | 0 | 0 | 0 | 0 | 25 | 0
19 | Cc1ccc(NC(=O)c2ccc(Cl)cc2)cc1-c1ccc(C(=O)Nc2ccncc2)cc1 [GSK1398467] | 0 | 0 | 7 | 0 | 0 | 0 | 6 | 3 | 0 | 0
20 | COc1cccc(NC(=O)Nc2ccc(C)c(-c3ccc(C(=O)Nc4ccncc4)cc3)c2)c1 [GSK1398474] | 0 | 27 | 11 | 0 | 0 | 51 | 33 | 40 | 0 | 0
21 | Cn1cncc1-c1cc2c(Nc3ccc(OCc4ccccc4)cc3)ncnc2cn1 [GW281179] | 0 | 0 | 4 | 0 | 0 | 0 | 12 | 27 | 0 | 0
22 | CSc1ccc(-c2nc3n(c2-c2ccncc2)CCC3)cc1 [SKF-105561] | 25 | 0 | 4 | 11 | 3 | 16 | 0 | 18 | 0 | 0
23 | COc1cccc(CNC(=O)NC2CCN(c3ccnc(Nc4ccc(F)cc4)n3)C2)c1 (stereo not shown) [GSK1379723] | 0 | 16 | 10 | 0 | 5 | 0 | 10 | 18 | 1 | 0
24 | CC[C@@H]1CO[C@H](C(=O)Nc2ccccc2)CN1c1cc(-c2ccc3c(N)n[nH]c3c2)nc(NC)n1 [GSK2376236] | 0 | 0 | 21 | 2 | 0 | 0 | 0 | 0 | 0 | 6
25 | COc1ccc(Nc2nccc(NCCNC(=O)Nc3cc(C)ccc3C)n2)cc1 [GSK1379899] | 0 | 10 | 0 | 0 | 0 | 0 | 0 | 24 | 0 | 0
26 | FC(F)(F)c1ccccc1-c1cc(-c2c[nH]nc2-c2ccccn2)ccn1 [GW679396] | 0 | 0 | 20 | 0 | 0 | 29 | 7 | 25 | 0 | 4
27 | COc1cc2ncnc(Nc3cccc(Br)c3)c2cc1OC.Cl [GI230329] | 40 | 0 | 0 | 0 | 0 | 0 | 5 | 13 | 17 | 0
28 | COC(=O)c1cccc(NC(=O)NC2CCN(c3ccnc(Nc4ccc(OC)cc4)n3)C2)c1 (stereo not shown) [GSK1379746] | 28 | 0 | 8 | 0 | 0 | 0 | 5 | 0 | 0 | 0
29 | Cc1nccc(-c2c(-c3ccc(F)cc3)ncn2CCCN2CCOCC2)n1.Cl [SB-282975] | 0 | 0 | 0 | 14 | 0 | 10 | 28 | 28 | 26 | 26
30 | Nc1cccc(-c2ccc3c(N)n[nH]c3c2)n1 [GSK2192730] | 0 | 0 | 27 | 0 | 0 | 0 | 1 | 0 | 0 | 43
31 | COc1nccc(-c2c(-c3ccc(F)cc3)ncn2CCCN2CCOCC2)n1 [SB-282852] | 26 | 23 | 9 | 0 | 0 | 0 | 6 | 0 | 0 | 43
32 | Cc1ccc(NC(=O)Nc2ccccc2)cc1-c1ccc(C(=O)Nc2ccncc2)cc1 [GSK1398471] | 0 | 0 | 9 | 0 | 0 | 0 | 3 | 24 | 0 | 0
33 | CCc1ccc(-c2ccc3c(c2)-c2n[nH]cc2S(=O)(=O)N3C)cc1 | 14 | 0 | 0 | 0 | 15 | 0 | 0 | 19 | 0 | 0
34 | COc1cccc(C2=C(Nc3cc(Cl)c(O)c(Cl)c3)C(=O)NC2=O)c1 [SB-390767] | 5 | 24 | 11 | 0 | 0 | 0 | 0 | 0 | 0 | 0
